# Laboratory results as given in PubChem BioAssay AID2314 (National Center for Advancing Translational Sciences (NCATS), 2010).
# Values joined by “and” are separate entries in the source; they are usually repeats but may differ in a detail not shown here. Equal values may be shown once. About 37,000 (12%) of roughly 300,000 compounds were called active. The full list was thinned out, with actives kept by preference. Values without a mark were called inactive. No stated cut-off is given here; in the data, active means max response mostly above about 13% (no sharp cut-off); inactive means mostly below about 14%.
# Experiment: Cycloheximide Counterscreen for Small Molecule Inhibitors of Shiga Toxin; further: read at 38.3 µM for the half of the compounds with a filed dose; 0% is about no effect
# Details: cell reporter, cycloheximide protein synthesis inhibition counterscreen; stronger effect = higher value
row,SMILES,max response
1,Cn1cc(CNC(=O)c2ccc(OC3CCN(Cc4ccccn4)CC3)cc2)cn1,9.98%
2,CCOc1ccccc1NC(=O)C1CCCN(S(=O)(=O)c2ccccc2)C1 (centres undefined),-1.93%
3,COc1ccc(NS(=O)(=O)c2ccc(N3CCN(CCO)CC3)c([N+](=O)[O-])c2)cc1,1.31%
4,N#Cc1c(-c2ccccc2)cc(-c2ccccc2)nc1SCC(=O)O,-2.46%
5,Cc1ccc(CNC(=O)C(=O)c2cn(CC(=O)N3CCOCC3)c3ccccc23)cc1,17.6% (active)
6,O=C(COC(=O)CSc1nnc(-c2ccc(Cl)cc2)o1)Nc1cc(Cl)cc(Cl)c1,-1.68%
7,CC(NCC(=O)Nc1cc(Cl)cc(Cl)c1)c1ccccc1 (centres undefined),-2.23%
8,Cn1nc(C(F)(F)F)cc1C(=O)O,-2.03%
9,COc1cc(NC(=O)CCNC(=O)Cn2ccc3ccccc3c2=O)cc(OC)c1OC,-5.95%
10,CN(Cc1cccs1)C(=O)Cc1c[nH]c2ccccc12,18.3% (active)
11,Cc1ccc(OCC(=O)N2CCN(C(=O)c3cccnc3)CC2)cc1,-5.2%
12,O=C(CSc1ccccn1)Nc1nc2c(ccc3ccccc32)s1,15%
13,CCOc1ccc(CN2CCN(CCCc3ccccc3)C(CCO)C2)cc1 (centres undefined),-3%
14,NC(=O)COc1ccc2c3c(c(=O)oc2c1)CCCCC3,12.8% (active)
15,Cc1cc(C)c(S(=O)(=O)NCC2CCC(C(=O)NCc3ccc4c(c3)OCO4)CC2)c(C)c1 (centres undefined),-0.416%
16,CC(C)OCCCNC(=O)CN1C(=O)/C(=C/c2ccccc2F)Oc2ccccc21,-1.24%
17,CC(C)(C)OC(=O)N/N=C/c1ccc(C(=O)O)cc1,29.1% (active)
18,O=C(Cc1ccccc1)n1nc(-c2ccccc2)nc1NCc1ccco1,15.3% (active)
19,COc1ccc(C=C(C#N)C#N)c(CSc2ccccn2)c1,-3.44%
20,Cc1ccc(CNC(=O)C2(C(F)(F)F)C/C(=C\Cc3ccccc3)CCCO2)o1 (centres undefined),-3.33% and -3.22%

row,SMILES,max response
1,Oc1ccc(C2Nc3cccc4cccc(c34)N2)cc1,-1.27%
2,COc1cc(N=Cc2c(O)[nH]c3ccccc23)cc(OC)c1OC,6.65%
3,Cc1ccc(NC(=O)C2CCCN2S(=O)(=O)c2cccc3cccnc23)c(C)c1 (centres undefined),-1.86%
4,CCc1ccccc1NC(=O)NCCN1CCCCC1,-2.65%
5,COc1ccc(CCNC(=O)c2nnc(CS(=O)(=O)c3ccccc3)o2)cc1OC,-0.612%
6,CCN(CC)C(=O)CN(c1cccc(OC)c1)S(=O)(=O)c1ccc(C)cc1,1.38%
7,Cc1ccc(/C=C2\CCn3c2nc2cc(C(=O)O)ccc2c3=O)c(C)c1,8.18%
8,COc1nnc(-c2ccc(C)c(S(=O)(=O)N(C)C)c2)c2ccccc12,0.699%
9,CC(=O)NC(CC(=O)Nc1nc(-c2ccccc2)c(C(C)=O)s1)c1ccccc1 (centres undefined),-6.12%
10,COc1ccc(C2=NOC3(CC(=O)N(c4ccc(C)cc4)C3=O)C2)cc1 (centres undefined),14.2%
11,NC(=O)c1ccccc1N=Cc1ccc2ccccc2c1,38.3% (active)
12,CCOc1cc(C)ccc1OCc1nnc(SCC(=O)Nc2cccc(C(=O)O)c2)n1-c1ccccc1,3.69%
13,CCc1cccc(NC(=O)C2CCCN(S(=O)(=O)c3ccc4[nH]c(=O)ccc4c3)C2)c1 (centres undefined),14.1%
14,COc1ccccc1N1CCN(C(=O)CSc2nnc(-c3ccoc3C)o2)CC1,-1.64%
15,COc1cccc(N(C(=O)C2COc3ccccc3O2)C(C(=O)NC2CCCCC2)c2ccc(O)cc2)c1 (centres undefined),8.69%
16,CCc1ccc(-c2cc(C(=O)NCc3ccco3)c3ccccc3n2)s1,14.1%
17,Cc1ccc(C(=O)N/C(=C/C=C/c2ccccc2)C(=O)NCc2ccco2)cc1,13.9% (active)
18,O=C(O)c1ccccc1-c1ccccc1C(=O)Nc1ccccc1Br,-9.84%
19,CCC(=O)Nc1cccc(C2=NOC3(C2)C[C@@H](C(N)=O)N(C(=O)c2cc([N+](=O)[O-])cc([N+](=O)[O-])c2C)C3)c1 (some centres undefined),3.34%
20,COc1ccc(CNC(=O)C2CCN(S(=O)(=O)c3ccc(SC)cc3)CC2)cc1,10.4%

row,SMILES,max response
1,CC1CN(C(=S)Nc2ccc(Br)cc2Cl)CC(C)O1 (centres undefined),0.924%
2,O=C(c1ccc(Cl)cc1)c1cnc(Nc2ccccc2)s1,8.33%
3,CCn1cc(C(=O)N[C@@H](C)C(=O)NCCO)c(=O)c2cc3c(cc21)OCO3,-1.13%
4,O=C(Nc1ccc2nccnc2c1)c1ccco1,36.2% (active)
5,O=C(CN1C(=O)c2ccccc2S1(=O)=O)NC1CCCCC1,3.93%
6,COc1cc(C2C3=C(CCCC3=O)OC3=C2C(=O)CCC3)ccc1OCC(=O)Nc1ccccc1,4.65%
7,Cc1c(NC(=O)c2cccnc2)c(=O)n(-c2ccccc2)n1C,-2.61%
8,COc1ccccc1CC(=O)Nc1ccc([N+](=O)[O-])cc1OC,-1.19%
9,Cc1nc(CN(C)C(=O)CC2C(=O)NCCN2Cc2ccc(F)cc2)cs1 (centres undefined),-1.31%
10,CCOC(=O)c1ccc(NC(=O)Cn2cnc3cc(C)c(C)cc32)cc1,6.04%
11,COc1ccc(NC(=O)c2ccco2)cc1NC(=O)c1ccc(C#N)cc1F,1.08%
12,Cc1ccc(C(=O)NC(=S)Nc2ccccc2C)cc1,43.9% (active)
13,COc1cccc(C(=O)Nc2cccnc2)c1OC,2.63%
14,COc1ccccc1NC(=O)CSc1nnc(CNC(=O)c2ccccc2F)o1,1.71%
15,CN1CCN(CC(=O)Nc2cccc([N+](=O)[O-])c2)CC1,1.18%
16,O=C(Nc1ccccc1F)c1ccc2c(c1)OCO2,41.4% (active)
17,Cc1ccc(CC(=O)Nc2ccc(OC(F)F)c(Cl)c2)cc1C,-1.56%
18,O=c1oc(-c2ccccc2NS(=O)(=O)c2ccc(Cl)cc2)nc2ccccc12,-0.333%
19,Cc1ccc(S(=O)(=O)N(NC2=NS(=O)(=O)c3ccccc32)C(=O)c2ccccc2)cc1,-4.47%
